Screening data (PubChem)
Pf growth 96h – P. falciparum growth inhibition at 96 hours | P. falciparum luciferase reporter growth, 96 h | Potency, µM (titrated, usually from 28.7 µM), without a hit: at the highest dose activity change, negative = inhibition, most hits filed as inhibitors | 320,000 tested, 6.9% active | AID 504834; note: % is set by controls: 0 for no effect and ±100 for the full control effect
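Plates of compound plus infected erythrocytes (2% hematocrit, 0.05% parasitemia final) incubate 96 hours, 37 C, 5% CO2. Detection reagent added; reduced luminescence from the parasites' luciferase reporter flags inhibition.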
Pf growth 48h – inhibits P. falciparum growth in the first generation, 48 h. 310,000 tested, 5.9% active. P. falciparum luciferase growth in erythrocytes, 48 h. Potency, µM (top dose mostly 28.7 µM), without a hit: top-dose activity change, negative = inhibition, usual class: inhibitors; note: % is set by controls: 0 for no effect and ±100 for the full control effect
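Compounds are pin-transferred into medium, infected erythrocytes (2% hematocrit, 0.1% parasitemia final) are added, and plates sit one parasite generation at 37 C in 5% CO2. Detection reagent is then added and luminescence measured.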
SARS PLP yeast – blocks SARS-CoV papain-like protease in a yeast assay | S. cerevisiae expressing SARS-CoV PLpro, growth rescue | AID 485353 | 330,000 tested, 0.19% active | Potency, µM (doses to about 32.9 µM), for inactives: at the highest dose activity, positive = growth rescue, usual class: activators; calls by dose curve; note: 0% is about no effect; nearly all actives have a fitted effect of over 55% in size
AMA1-RON2 inh – disrupts binding of P. falciparum AMA1 to RON2 | Potency, µM (doses to about 58.2 µM), for inactives: top-dose activity change, negative = inhibition, most hits filed as inhibitors | AlphaScreen AMA1-biotinylated RON2 peptide binding | 360,000 tested, 0.2% active;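 note: 0% = vehicle wells and -100% = peptide control; nearly all actives have a fitted effect of over 45% in size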
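AMA1 (3D7) with his tag at 25 nM final met compounds first, then biotinylated RON2 peptide at 25 nM; detection used donor plus acceptor beads, 10 µg/mL apiece, read by AlphaScreen after 30 min at room temperature.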
* marks the source's active call; other numbers are inactive results; ? = inconclusive; . = not tested or not shown; [ ] = dose if it differs, or a comment. Hits are enriched below; roughly 9.4% of the tested compounds scored in any of these assays. Unless noted, calls come from the whole dose curve; as a rule, active = well fitted curve in the direction sought with a large enough effect; inconclusive = small, poorly fitted or top-dose-only effect, or another doubt; inactive = no such curve, though single readings can be large; an effect the other way counts as inactive or inconclusive. Potency is the fitted concentration of half-maximal effect.

SMILES	Pf growth 96h	Pf growth 48h	SARS PLP yeast	AMA1-RON2 inh
CCN1C(=O)[C@@H]2[C@@H](c3ccc(-c4ccc(F)cc4)cc3)N3CCCC[C@@]3(C(=O)OC)[C@@H]2C1=O	?	10.4µM*	6.3%	-10.7%
CCCCCC1CCC(C(=O)NNC(=S)NCC)CC1 (configuration not stated)	?	?	0.4%	57.0%
CCOC(=O)C1CCN(C(=O)Cn2cnc3sc(C)c(S(=O)(=O)N4CCCCC4)c3c2=O)CC1	-15.8%	?	0.8%	0.2%
Cc1c(NS(=O)(=O)c2ccc(N(C)C3CCCCC3)c([N+](=O)[O-])c2)c(=O)n(-c2ccccc2)n1C	10.4µM*	?	-16.9%	-13.3%
O=S(=O)(c1ccc(S(=O)(=O)N(Cc2ccc(F)cc2)C2CCCC2)cc1)N1CCCC1	.	13.1µM*	1.9%	25.5%
O=C(NCc1ccco1)c1ccc(Cl)c(S(=O)(=O)N2CCOCC2)c1	.	2.33µM*	-3.7%	-5.0%
CCOC(=O)C1=C(C)c2ccccc2N(C(=O)OC)C1(C)C(=O)OCC (configuration not stated)	.	.	5.2%	-9.9%
COc1ccc(-n2c(C)cc(/C=C3\C(=N)N4N=C(CC(=O)N5CCOCC5)SC4=NC3=O)c2C)cc1	13.1µM*	13.1µM*	15.8%	-1.1%
CCCCSc1nn[nH]n1	.	15.6%	0.6%	-1.5%
O=[N+]([O-])c1nn(-c2ccc(Cl)cc2)n(O)c1=NCc1ccncc1	-19.2%	2.94µM*	0.7%	7.7%
Cc1cc(-c2ccc(C)c(S(=O)(=O)NCCCN3CCCCCC3)c2)on1	?	14.7µM*	5.0%	-1.7%
Cc1ccc2cc(C(c3nnnn3Cc3ccccc3)N3CCN(c4ccccc4)CC3)c(=O)[nH]c2c1 (configuration not stated)	7.9%	5.86µM*	-0.8%	-24.3%
COc1ccc(C2N(c3cc(C)on3)C(=O)C3CCCN32)cc1 (configuration not stated)	3.29µM*	-32.3%[1.15 µM]	0.0%	0.1%
CC(O)c1cccc(NC(=O)CC(c2ccccc2)c2ccccc2)c1 (configuration not stated)	?	-7.7%	1.6%	0.7%
COC(=O)C1=C(c2ccc(C(C)=O)cc2)C[C@@H]2CC[C@H]1N2C(=O)NC1CC1	14.3%	-5.4%	0.2%	-3.2%
CC(C)NC(=O)CCn1ccc2cc(S(=O)(=O)N3CCCC3)ccc21	-29.1%	15.3%	-3.8%	1.3%
Cc1ccc2c(Cl)c(C(=O)N/N=C/c3cccn3C)sc2c1	?	40.4%	-15.2%	9.7%[11.6 µM]
COc1ccc(S(=O)(=O)N(CC(=O)NC2CCCCC2)c2ccc(F)cc2)cc1	7.38µM*	33.4%	3.0%	11.6%
N#Cc1c(-c2ccc(Cl)cc2)ccnc1N1CCOCC1	4.65µM*	?	-9.5%	26.1%
CC(/C=N/n1c(-c2n[nH]c3c2CCC3)n[nH]c1=S)=C\c1ccco1	17.2%	0.0%	-0.5%	75.5%
Cn1c(=N)n(CC(=O)c2ccc(F)cc2)c2ccccc21	190.8%	.	-0.2%	6.5%
O=C(O)CC1CCCC(c2ccccc2)C1=O (configuration not stated)	13.1µM*	-5.6%	?	3.8%
COC(=O)c1c[nH]c(=O)c2ccccc12	?	35.0%	1.6%	-6.3%
COC(=O)C1=C(c2ccc(OC)c(OC)c2)C[C@@H]2CC[C@H]1N2C(=O)NCc1ccc(F)cc1	?	-53.4%	-8.5%	-5.3%
C=CCn1c(SCC(=O)N(C(C)CC)C2CCS(=O)(=O)C2)nc2ccccc2c1=O (configuration not stated)	5.86µM*	?	-2.1%	-8.5%
SMILES	Pf growth 96h	Pf growth 48h	SARS PLP yeast	AMA1-RON2 inh
CCOC(=O)[C@H]1[C@H]2COc3cc(OC)ccc3[C@@H]2N2C(=O)c3ccc(F)cc3NC(=O)[C@@]12C	?	?	6.1%	-7.9%
CC(C)Cn1c(N)c(C(=O)CSc2ncccn2)c(=O)n(C)c1=O	2.0%	20.9%	-1.5%	6.1%
COc1cccc(-c2cc(C(=O)Nc3ccccc3)c3ccccc3n2)c1	.	.	.	23.4%
O=C(Nc1ccc(F)cc1)Nc1ccc(S(=O)(=O)N2CCCC2)cc1	7.38µM*	13.1µM*	1.6%	-3.3%
COc1ccc(N2CCN(C(c3cc4cc(C)ccc4[nH]c3=O)c3nnnn3Cc3ccccc3)CC2)cc1 (configuration not stated)	3.7µM*	.	12.8%	-14.1%
Cc1ccccc1OCCn1cc(/C=C(\C#N)C(=O)NCc2ccco2)c2ccccc21	-29.4%	5.7%	26.0%	-1.6%
CCCCNC(=S)Nc1ccc2nc(N3CCN(CC)CC3)cc(C)c2c1	?	-2.8%[0.00184 µM]	1.5%	-3.4%
CCOc1cc(/C=C(\C#N)C(=O)NCC2CCCO2)ccc1OCC(N)=O (configuration not stated)	6.3%	7.4%	1.4%	-14.9%
Cc1cc(C)nc(SCc2nnc(SCC(=O)Nc3ccc(C)c(C)c3)n2Cc2ccco2)n1	13.1µM*	?	2.0%	-10.6%
C#CCNC(=O)C1=C[C@H](C(C)(C)C)C[C@H](OCc2ccc(CO)cc2)O1	?	?	-1.9%	-0.6%
N#Cc1cc2sc3nnc(-c4ccncc4)n3c2cc1C#N	?	13.1µM*	-13.3%	-4.7%
N=c1sc2c(n1Cc1ccccc1)CCCC2	65.1%	-15.4%	-3.7%	0.9%
CCOC1OC(=O)C(Cl)=C1Nc1ccc(C)cc1C (configuration not stated)	2.33µM*	?	2.1%	-5.2%
O=C(COC(=O)Cn1cnc2ccccc21)Nc1ccccc1C(F)(F)F	.	.	2.3%	4.1%
Cc1cc(-c2ccc(C)c(S(=O)(=O)NCCCN3CCN(c4ccccc4F)CC3)c2)on1	4.65µM*	?	-10.1%	-5.1%
Cc1cc(C)cc(Oc2ccc(N)cc2)c1	11.7µM*	26.6%	5.7%	-13.6%
CCOc1ccc(/C(O)=C2/C(=O)C(=O)N(CCN(CC)CC)C2c2cccs2)cc1 (configuration not stated)	30.1%	33.0%	-1.5%	0.9%
COc1ccc(/C=N/NC(=S)Nc2ccccc2)cc1COc1ccc(Br)cc1	3.7µM*	?	-0.7%	65.4%
COc1ccc(-n2c(SCC(=O)N3CCc4ccccc43)nnc2-c2c[nH]c3ccccc23)cc1	-16.1%	-24.9%	-8.2%	2.3%
Cc1ccc(O)c(NC(=O)c2cccc(S(=O)(=O)N3CCCCC3)c2)c1	.	?	-14.5%	-6.0%
CCCCC(=O)Nc1ccc(C(=O)OC2CCCCC2)cc1	.	10.4µM*	-20.8%	14.1%
COc1ccc(N(CC(=O)NC2CCCC2)S(=O)(=O)c2ccc(NC(C)=O)cc2)cc1	0.0%	?	0.6%	5.0%
O=C(C1=C[C@@H](c2ccc(C(F)(F)F)cc2)C[C@@H](OCCCCO)O1)N1CCN(Cc2ccc3c(c2)OCO3)CC1	9.28µM*	?	0.0%	-3.6%
COc1ccc(N/C=C(\C#N)S(=O)(=O)c2ccc(OC)cc2)cc1	?	-15.7%	1.8%	-12.8%
